Out of some 340,000 compounds screened, about 2,100 (0.62%) were called active.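 How the source made its calls: active means first-screen hits whose inhibition reached a set limit at any dose in the follow-up dose series; inconclusive means inhibition above the set first-screen limit but never retested; inactive means the rest.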 Not all results are given here. Measured potencies and affinities stand elsewhere.
Target: Rac GTPase-activating protein 1 (Homo sapiens) (UniProt Q9H0H5)
Test: MgcRacGAP GTPase-activating activity inhibitors, confirmation, biochemical, ADP Hunter fluorescence, primary and confirmatory (AID 624330);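 further: fluorescence reports GDP produced by GAP-driven GTP hydrolysis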
Conditions: MgcRacGAP-stimulated Rac1 GTP hydrolysis, at 30 µM, stronger effect = higher value, GST-tagged Rac1 F28L mutant substrate

Rac GTPase-activating protein 1 (Homo sapiens), sequence (Q9H0H5 whole entry, looked up): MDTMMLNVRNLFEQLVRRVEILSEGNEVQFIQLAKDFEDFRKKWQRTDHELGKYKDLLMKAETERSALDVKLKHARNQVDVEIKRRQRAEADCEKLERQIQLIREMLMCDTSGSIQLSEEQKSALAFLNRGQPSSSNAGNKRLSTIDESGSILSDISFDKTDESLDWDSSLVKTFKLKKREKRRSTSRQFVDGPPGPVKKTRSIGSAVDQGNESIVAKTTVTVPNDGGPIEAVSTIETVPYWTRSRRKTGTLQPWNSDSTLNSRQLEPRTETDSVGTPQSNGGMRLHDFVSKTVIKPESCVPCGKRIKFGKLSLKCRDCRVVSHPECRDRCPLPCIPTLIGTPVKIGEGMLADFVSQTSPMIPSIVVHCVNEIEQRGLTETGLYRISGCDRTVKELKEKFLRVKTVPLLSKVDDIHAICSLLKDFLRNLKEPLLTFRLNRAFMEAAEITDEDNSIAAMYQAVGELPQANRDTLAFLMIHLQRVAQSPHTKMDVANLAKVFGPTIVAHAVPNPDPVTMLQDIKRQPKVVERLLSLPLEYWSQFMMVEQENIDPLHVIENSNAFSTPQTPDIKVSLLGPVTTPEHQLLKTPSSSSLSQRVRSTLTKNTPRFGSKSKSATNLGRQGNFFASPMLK

inhibition, inactive:
COc1ccc(C(CC(=O)N2CCCCC2)c2c(OC)cc(OC)c3c(-c4ccccc4)cc(=O)oc23)cc1 (stereo not given) 5.73%
COc1ccccc1N1CCN(C2CCCN(Cc3ccc(Cl)cc3)C2)CC1 (stereo not given) -6.75%
COc1ccc(Br)cc1C(C[N+](=O)[O-])c1c(N)n(C)c(=O)n(C)c1=O (stereo not given) 10.7%
Cc1ccc(C(C[N+](=O)[O-])c2c(N)n(C)c(=O)n(C)c2=O)cc1 (stereo not given) 5.58%
COc1ccc(/C=C2\N=C3CCCCCN3C2=O)cc1OC -1.04%
O=C1/C(=C/c2ccncc2)N=C2CCCCCN12 3.48%
COc1ccc(/C=C2/N=C3CCCCCN3C2=O)cc1 4.99%
COc1ccc(/C=C2/N=C3CCCCCN3C2=O)cc1OC 3.87%
COCCn1c(SCC(=O)c2cccc(OC)c2)nnc1-c1ccco1 13.4%
CC(=O)Nc1ccc(NS(=O)(=O)c2c(Cl)cccc2Cl)cc1 5.14%
Cc1cc(C)n2c(SCC(=O)N(CC(C)C)c3c(N)n(CC(C)C)c(=O)[nH]c3=O)nnc2n1 5.05%
O=C(O)CCC(=O)Nc1cccc(C(=O)c2ccccc2)c1 8.75%
OCc1ccccc1OCCCN1CCC(Cc2ccccc2)CC1 22.1%
COc1cccc(OC)c1OCCCN1CCC(Cc2ccccc2)CC1 28%
N#CC1(NC(=O)CSc2nnc(Cc3ccccc3)o2)CCCCC1 -4.91%
CC1CC(C)CN(C(=O)c2ccc(CSc3nc4ccncc4[nH]3)cc2)C1 (stereo not given) 4.54%
COc1ccc(C(=O)NCC(c2ccc3c(c2)OCO3)N2CCN(c3ccc(OC)cc3)CC2)cc1 (stereo not given) 7.8%
COc1ccc(C(CNC(=O)c2cc(C)oc2C)N2CCOCC2)cc1 (stereo not given) -3.27%
COc1ccc(C(CNC(=O)c2cc(F)c(F)c(F)c2F)N2CCOCC2)cc1 (stereo not given) 5.28%
COC(=O)NCC(c1ccc2c(c1)OCO2)N1CCN(c2ccccc2)CC1 (stereo not given) 6.79%
COc1ccc(N2CCN(C(CNC(=O)C(C)C)c3ccc4c(c3)OCO4)CC2)cc1 (stereo not given) 26.1%
COc1ccc(N2CCN(C(CNC(C)=O)c3ccc4c(c3)OCO4)CC2)cc1 (stereo not given) 11.6%
COc1cccc(CC(=O)OCC(=O)NC2(C#N)CCCCC2)c1 6.74%
COc1ccc(N2CC(C(=O)OCC(=O)NCc3ccccc3)CC2=O)cc1 (stereo not given) -1.54%
C=CCn1c(SCC(=O)O)nnc1-c1cccc(Cl)c1 -7.04%
C=CCn1c(SCC(=O)c2ccc(O)c(O)c2)nnc1-c1ccc(OC)cc1 8.3%
C=CCn1c(SCC(=O)c2ccc(O)c(O)c2)nnc1-c1ccccc1OC 19.4%
C=CCn1c(SCC(=O)c2ccc(O)c(O)c2)nnc1-c1ccc(C)cc1 24.7%
O=C(COc1ccccc1F)NCc1nc2ccccc2[nH]1 10.2%
N#Cc1ccc(Cl)cc1NC(=O)COC(=O)[C@H](CCC(N)=O)NC(=O)c1ccc(F)cc1 -1.8%
C[C@H](O)CNC(=O)c1[nH]cnc1C(=O)Nc1ccc(CNC(=O)OC(C)(C)C)cc1 13.6%
CC(=O)c1ccc(N2CCN(c3ccc(C(N)=O)cc3[N+](=O)[O-])CC2)cc1 6.37%
COc1ccc(N2CCN(c3ccc(C(=O)O)cc3[N+](=O)[O-])CC2)cc1 25.5%
COC(C[C@@H]1O[C@@H]1C(=O)COCc1ccccc1)OC 2.07%
O=C(NCCCn1ccnc1)c1cccc(S(=O)(=O)Nc2ccc(Br)cc2)c1 -2.05%
Cn1c(=O)[nH]c(=O)c2c1nc(N)n2Cc1ccccc1 5.45%
CSc1nc2c(c(=O)[nH]c(=O)n2C)n1Cc1ccccc1 2.19%
Cn1c(=O)c2c(nc(Br)n2CCCc2ccccc2)n(C)c1=O 8.11%
CNc1nc2c(c(=O)n(C)c(=O)n2C)n1CCCc1ccccc1 10.2%
CSc1nc2c(c(=O)[nH]c(=O)n2C)n1CCCc1ccccc1 5.17%
CNc1nc2c(c(=O)[nH]c(=O)n2C)n1CCCc1ccccc1 16.1%
COc1ccc(CCn2c(O)cc3nn(-c4nc5ccccc5s4)c(=O)c-3c2C)cc1 20.6%
Cc1ccc(C)c(S(=O)(=O)NCC(=O)NCc2ccco2)c1 1.96%
CC(C)Oc1ccc(C2NC(=O)c3ccccc3O2)cc1 (stereo not given) 4.5%
CC1CCCN(C(=O)C(=O)Nc2ccc3nc4n(c(=O)c3c2)CCCCC4)C1 (stereo not given) 7.24%
Cc1noc(NC(=O)c2cccc(Cl)c2Cl)c1C#N 6.81%
N#Cc1cccc(NC(=O)CSc2sc3c(O)cc(=O)[nH]c3c2C#N)c1 18.4%
NS(=O)(=O)c1ccc(NC(=O)CN2C(=O)CCC2=O)cc1 6.61%
CC1CN(C(=O)N2c3ccccc3Sc3ccccc32)C(C)CC1=O (stereo not given) 5.35%
O=C(CSc1ccccc1)NCC(c1ccco1)N1CCCCC1 (stereo not given) 3.84%
CN1OC[C@@H]2CN[C@H](c3ccc(-c4cccc(F)c4)cc3)C[C@@H]21 15.6%
Cc1nn2cc(-c3ccc(Cl)cc3)nc2s1 -6.27%
Cc1nn2cc(-c3ccc(-c4ccccc4)cc3)nc2s1 11.1%
CC(C)C(=O)N1CCN(c2ccc(NC(=O)c3ccc4c(c3)OCCO4)cc2)CC1 5.03%
Cc1nn(-c2ccccc2)c(Cl)c1/C=N/O 9.11%
Cc1nn(-c2ccccc2)c(C)c1/C=N/O 12.2%
Cc1ccc2nc(C)c(C(=O)N/N=C/c3ccco3)cc2c1 3.04%
CCN(C[C@H]1N[C@@](C)(C(=O)OC)[C@H]2C(=O)N(C)C(=O)[C@@H]12)C(=O)c1ccccc1 6.04%
CC(=O)N(C1=C(N)C(=O)c2ccccc2C1=O)c1ccccc1 9.97%
CC(=O)N(C1=C(N2CCOCC2)C(=O)c2ccccc2C1=O)c1ccc(C(=O)O)cc1 -12.8%
CSc1ccc(NC(=O)CSc2nc3[nH]c(=O)cc(O)c3s2)cc1 11.1%
COC(=O)[C@@H](N)Cc1ccc(O)c(O)c1 -7.99%
N[C@@H](Cc1ccc(O)c(O)c1)C(=O)O 6.56%
COc1ccc(N2CC(C(=O)Nc3ccc(N4CCOCC4)cc3)CC2=O)cc1 (stereo not given) 6.69%
CCOc1cc(C(c2c(C)[nH][nH]c2=O)c2c(C)[nH][nH]c2=O)ccc1OCc1ccc([N+](=O)[O-])cc1 -0.47%
Cc1ccccc1N(C(=O)c1csnn1)C(C(=O)NC1CCCCC1)c1ccncc1 (stereo not given) -1.41%
Cc1nc2nc(-c3ccccc3)cc(=O)n2[nH]1 4.54%
Cc1cc2nc(-c3ccccc3)cc(=O)n2[nH]1 14.4%
CC(C)C(=O)Nc1nnc(NC(=S)Nc2ccccc2)s1 1%
COc1cccc2[nH]c3c(Cl)ncnc3c12 5.53%
COc1ccccc1Nc1ncnc2nc[nH]c12 6.06%
CCOCCn1c(SC(C)C(C)=O)nc2c1c(=O)[nH]c(=O)n2C (stereo not given) 5.63%
CCOC(=O)c1c(C)oc2c(CN3CCN(C)CC3)c(Br)c(OC)c(O)c12 14.1%
COc1ccccc1N=Nc1c(C)n[nH]c1C 7.74%
COc1ccccc1N=Nc1c(C)noc1C 2.76%
COCCN(C(=O)CSc1nc2ccc(Cl)cc2[nH]1)c1c(N)n(Cc2ccccc2)c(=O)[nH]c1=O 10.9%
Cn1ncc(Cl)c1C(=O)N1CCN(c2cccc(Cl)c2)CC1 7.96%
CCN(c1ccccc1)S(=O)(=O)c1ccc(Cl)c(NC(=O)CN2CCN(C)CC2)c1 -0.66%
CCN(c1ccccc1)S(=O)(=O)c1ccc(Cl)c(NC(=O)CN2CCCCCC2)c1 29.2%
CCCCSCCCNC(=O)c1ccc(CS(=O)(=O)c2ccccc2OC)o1 5.81%
CC(C)Cn1c(-c2ccco2)n[nH]c1=S 26.8%
CC(C)Cn1c(-c2ccc(F)cc2)n[nH]c1=S 14.4%
CCOC(=O)C1=C(c2ccccc2)Nc2ncnn2C1c1ccc(O)cc1 (stereo not given) 5.08%
COc1ccc(C2CC(c3ccncc3)=NN2c2ccc(S(N)(=O)=O)cc2)cc1 (stereo not given) 9.08%
COc1ccc(N2C(=O)CSC2c2ccncc2)cc1 (stereo not given) 8.8%
Cc1ccnc(NC(=O)c2cccc(NC(=O)c3ccccc3C)c2)c1 11.1%
Clc1ccc(-c2ccc(C=Nc3ccc(N4CCOCC4)cc3)o2)cc1 25.6%
Clc1ccc(-c2ccc(C=Nc3ccc(N4CCOCC4)cc3)o2)c(Cl)c1 9.07%
O=C(CN1CCOCC1)N/N=C/c1ccc(-c2cccc(Cl)c2Cl)o1 7.09%
Clc1cccc(-c2ccc(C=Nc3ccc(N4CCOCC4)cc3)o2)c1 23.7%
Cc1c(C)c2cccnc2c2ncccc12 8.09%
O=C1CCCc2oc3ccc(NS(=O)(=O)c4cccc5cccnc45)cc3c21 -1.33%
COc1ccc(Br)cc1S(=O)(=O)n1nc(C)cc1C -4.17%
CCN(CC(=O)NCCCn1ccnc1)S(=O)(=O)c1ccc(C)cc1 -8.53%
O=C(c1cccn2c(=O)c3cc(Cl)ccc3nc12)N1CCN(Cc2ccc3c(c2)OCO3)CC1 9.42%
